In PubChem BioAssay (Tox21):
Records with an inconclusive call do not appear. Activity calls are given as the source filed them. Unless noted, calls follow the shape of the dose curve; as a rule, active = well fitted curve in the direction sought with a large enough effect in the repeat runs; inconclusive = weak or mixed curves; inactive = no such curve, though single readings can be large; an effect the other way counts as inactive or inconclusive.

Assays:
[1] = qHTS assay to identify aromatase inhibitors - cell viability counter screen (AID 743084);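 also: cells stimulated with testosterone during compound exposure; nearly all actives have a fitted effect of over 55% in size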
[2] = target: Aryl hydrocarbon receptor (Homo sapiens) (UniProt P35869); experiment: qHTS assay to identify small molecule that activate the aryl hydrocarbon receptor (AhR) signaling pathway (AID 743085);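 also: HG2L7.5c1 human HepG2 liver cells with stably integrated DRE-driven firefly reporter; series mostly up to about 70 µM; nearly all actives have a fitted effect of over 15% in size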
Chain of Aryl hydrocarbon receptor (Homo sapiens) (P35869 whole entry, looked up): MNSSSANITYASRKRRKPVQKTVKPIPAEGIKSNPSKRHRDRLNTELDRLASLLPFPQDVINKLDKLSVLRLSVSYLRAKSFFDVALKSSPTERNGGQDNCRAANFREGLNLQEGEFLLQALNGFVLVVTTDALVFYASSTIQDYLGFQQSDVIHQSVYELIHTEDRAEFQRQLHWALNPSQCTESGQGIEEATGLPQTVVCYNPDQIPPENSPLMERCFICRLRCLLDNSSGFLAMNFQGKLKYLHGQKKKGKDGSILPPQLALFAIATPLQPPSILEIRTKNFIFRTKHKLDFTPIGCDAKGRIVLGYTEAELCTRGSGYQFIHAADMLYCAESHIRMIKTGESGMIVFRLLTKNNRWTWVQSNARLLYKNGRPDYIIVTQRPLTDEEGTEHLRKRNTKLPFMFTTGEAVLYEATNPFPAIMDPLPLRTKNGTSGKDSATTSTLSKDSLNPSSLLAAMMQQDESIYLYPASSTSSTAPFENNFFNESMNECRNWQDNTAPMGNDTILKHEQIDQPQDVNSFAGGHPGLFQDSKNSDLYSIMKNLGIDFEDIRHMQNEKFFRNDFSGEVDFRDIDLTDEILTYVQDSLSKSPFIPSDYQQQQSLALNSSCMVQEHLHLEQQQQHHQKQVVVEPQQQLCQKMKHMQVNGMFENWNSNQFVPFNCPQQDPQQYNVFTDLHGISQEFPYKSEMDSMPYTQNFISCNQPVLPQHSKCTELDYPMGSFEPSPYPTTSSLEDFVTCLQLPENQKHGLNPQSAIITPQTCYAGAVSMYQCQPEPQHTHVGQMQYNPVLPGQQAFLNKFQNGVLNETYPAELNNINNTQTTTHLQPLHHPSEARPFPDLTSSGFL
Outline: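 HepG2 cells stably carrying a 20-DRE firefly luciferase reporter (HG2L7.5c1) treated with compound for 24 hr at 37C. Luciferase read by ONE-Glo luminescence, with CellTiter-Fluor viability read first.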

[3] = qHTS assay to identify small molecule that activate the aryl hydrocarbon receptor (AhR) signaling pathway - cell viability counter screen (AID 743086);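 also: HepG2 liver cells carrying the AhR DRE luciferase reporter; series mostly up to about 70 µM; nearly all actives have a fitted effect of over 45% in size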
Outline: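 Cytotoxicity counter screen: CellTiter-Fluor signal (30 min, 37 C) in 4000 HepG2 cells/well carrying the DRE-luciferase reporter, following 24 h compound exposure at 37 C.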

[4] = target: Peroxisome proliferator-activated receptor gamma (Homo sapiens) (UniProt P37231); experiment: qHTS assay to identify small molecule antagonists of the peroxisome proliferator-activated receptor gamma (PPARg) signaling pathway (AID 743191; calls by dose curve; also: series mostly up to about 63 µM; nearly all actives have a fitted effect of over 30% in size)
Chain of Peroxisome proliferator-activated receptor gamma (Homo sapiens) (P37231 whole entry, looked up): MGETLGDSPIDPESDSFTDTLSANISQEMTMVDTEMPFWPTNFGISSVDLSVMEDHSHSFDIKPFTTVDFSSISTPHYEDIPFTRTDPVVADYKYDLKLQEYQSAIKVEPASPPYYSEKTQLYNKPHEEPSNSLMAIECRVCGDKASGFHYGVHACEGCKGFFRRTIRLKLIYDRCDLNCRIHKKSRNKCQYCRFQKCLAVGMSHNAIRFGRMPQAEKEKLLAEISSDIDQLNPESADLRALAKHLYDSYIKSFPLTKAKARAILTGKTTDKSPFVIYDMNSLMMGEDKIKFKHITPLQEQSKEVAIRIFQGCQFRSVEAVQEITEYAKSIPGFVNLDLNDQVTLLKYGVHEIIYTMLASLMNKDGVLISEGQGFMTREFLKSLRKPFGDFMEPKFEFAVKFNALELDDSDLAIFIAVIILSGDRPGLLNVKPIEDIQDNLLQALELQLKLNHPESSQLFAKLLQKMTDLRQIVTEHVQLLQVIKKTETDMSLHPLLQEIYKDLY
Outline: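 Beta-lactamase reporter under UAS control in HEK293H PPARg-bla cells; compound treatment 17 h at 37C. Read-out: fluorescence intensity after 1 h room-temperature incubation with LiveBLAzer B/G FRET substrate.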

[5] = qHTS assay to identify small molecule antagonists of the peroxisome proliferator-activated receptor gamma (PPARg) signaling pathway - cell viability counter screen (AID 743194); also: nearly all actives have a fitted effect of over 55% in size
Outline: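 Viability was measured as CellTiter-Glo luminescence in GeneBLAzer PPARg UAS-bla HEK293H cells. These cells had been exposed 17 h at 37 C to compounds together with rosiglitazone at 50 nM final, with the beta-lactamase readout taken in the same wells.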

[6] = qHTS assay for small molecule agonists of the antioxidant response element (ARE) signaling pathway (AID 743202; active = well fitted activation curve with a large enough effect in the signal ratio in the repeat runs, not every such curve was filed as active; the % refers to the signal ratio)
Outline: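 Quantitative high-throughput format in HepG2 cells bearing an integrated ARE-beta-lactamase reporter. Compound exposure lasted 16 h at 37 C, and fluorescence was read 2 h after adding LiveBLAzer B/G substrate at room temperature.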

[7] = qHTS assay for small molecule agonists of the antioxidant response element (ARE) signaling pathway - cell viability counter screen (AID 743203; calls by dose curve; also: nearly all actives have a fitted effect of over 55% in size)
Outline: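 Compounds in DMSO were pinned onto ARE-bla HepG2 cells plated 5 hrs earlier at 2,000 cells/well. Sixteen hours later at 37C/5% CO2, CellTiter-Glo was added and luminescence measured after 30 min at room temperature.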

[8] = qHTS assay for small molecule activators of the heat shock response signaling pathway - cell viability counter screen (AID 743209); also: nearly all actives have a fitted effect of over 50% in size
Outline: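 Counter screen for cytotoxicity in HeLa HSE-bla reporter cells. Treatment was 5 h at 37 C; viability was detected by luminescent ATP assay (CellTiter-Glo) in the same wells as the beta-lactamase read.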

[9] = qHTS assay to identify small molecule agonists of the peroxisome proliferator-activated receptor delta (PPARd) signaling pathway - cell viability counter screen (AID 743211); also: nearly all actives have a fitted effect of over 55% in size
Outline: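 PPARd-bla HEK293H cells (3000/well) were pre-incubated 5 h at 37 C, then exposed to compound for 17 h at 37 C. After 2 h with LiveBLAzer substrate, CellTiter-Glo was added to the same wells; luminescence read after 30 min at room temperature.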

[10] = target: Peroxisome proliferator-activated receptor delta (Homo sapiens) (UniProt Q03181); experiment: qHTS assay to identify small molecule agonists of the peroxisome proliferator-activated receptor delta (PPARd) signaling pathway (AID 743212; calls by dose curve)
Chain of Peroxisome proliferator-activated receptor delta (Homo sapiens) (Q03181 whole entry, looked up): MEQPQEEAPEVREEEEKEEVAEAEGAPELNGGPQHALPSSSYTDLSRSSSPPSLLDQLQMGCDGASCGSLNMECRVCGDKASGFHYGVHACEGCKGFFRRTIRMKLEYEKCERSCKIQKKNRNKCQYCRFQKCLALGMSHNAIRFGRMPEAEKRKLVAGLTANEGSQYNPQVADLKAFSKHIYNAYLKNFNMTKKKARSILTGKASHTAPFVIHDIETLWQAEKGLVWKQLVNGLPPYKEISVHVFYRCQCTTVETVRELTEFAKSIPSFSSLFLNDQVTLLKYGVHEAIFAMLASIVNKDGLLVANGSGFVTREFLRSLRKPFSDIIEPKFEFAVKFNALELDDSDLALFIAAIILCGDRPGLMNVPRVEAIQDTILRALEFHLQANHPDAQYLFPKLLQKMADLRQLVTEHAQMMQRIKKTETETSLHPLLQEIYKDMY
Outline: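 HEK293H PPARd-bla cells; 5 h preincubation 37 C/5% CO2; compound (DMSO) 37 C; LiveBLAzer B/G FRET substrate 2 h RT; fluorescence intensity.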

[11] = qHTS assay to identify small molecule antagonists of the peroxisome proliferator-activated receptor delta (PPARd) signaling pathway - cell viability counter screen (AID 743213); also: nearly all actives have a fitted effect of over 50% in size
Outline: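 PPARd-bla HEK293H cells (3000/well) got compound plus 300 nM L165041 agonist for 17 h at 37 C. Viability in the same wells came from CellTiter-Glo luminescence after 30 min at room temperature.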

[12] = target: Peroxisome proliferator-activated receptor delta (Homo sapiens) (UniProt Q03181); experiment: qHTS assay to identify small molecule antagonists of the peroxisome proliferator-activated receptor delta (PPARd) signaling pathway (AID 743215; active = well fitted inhibition curve with a large enough effect in the signal ratio in the repeat runs, not every such curve was filed as active; the % refers to the signal ratio;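 also: cells stimulated with agonist L165041 at 300 nM final during compound exposure; series mostly up to about 62 µM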)
Outline: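 With L165041 present at 300 nM final, compounds were incubated 17 h at 37 C on PPARd UAS-bla HEK293H cells. A FRET-based beta-lactamase substrate was then applied for 2 h at room temperature and fluorescence intensity recorded.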

[13] = qHTS assay to identify small molecule agonists of the farnesoid-X-receptor (FXR) signaling pathway - cell viability counter screen (AID 743218); also: nearly all actives have a fitted effect of over 45% in size
Outline: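 After 16 h at 37 C with test compounds, FXR-bla HEK 293T cells were given LiveBLAzer B/G substrate for 2 h at RT and then CellTiter-Glo; luminescence was taken after 30 min.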

[14] = qHTS assay to identify small molecule antagonists of the farnesoid-X-receptor (FXR) signaling pathway - cell viability counter screen (AID 743221; active = well fitted cell-killing curve with a large enough effect in the repeat runs, not every such curve was filed as active; also: nearly all actives have a fitted effect of over 50% in size)
Outline: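 GeneBLAzer FXR-UAS-bla HEK 293T cells, compound plus chenodeoxycholic acid (50 uM final), 16 h at 37 C. CellTiter-Glo added to the same wells after the beta-lactamase read; luminescence read after 30 min at room temperature as viability.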

[15] = target: Vitamin D3 receptor (Homo sapiens) (UniProt P11473); experiment: qHTS assay to identify small molecule agonists of the vitamin D receptor (VDR) signaling pathway (AID 743222; calls by dose curve)
Chain of Vitamin D3 receptor (Homo sapiens) (P11473 whole entry, looked up): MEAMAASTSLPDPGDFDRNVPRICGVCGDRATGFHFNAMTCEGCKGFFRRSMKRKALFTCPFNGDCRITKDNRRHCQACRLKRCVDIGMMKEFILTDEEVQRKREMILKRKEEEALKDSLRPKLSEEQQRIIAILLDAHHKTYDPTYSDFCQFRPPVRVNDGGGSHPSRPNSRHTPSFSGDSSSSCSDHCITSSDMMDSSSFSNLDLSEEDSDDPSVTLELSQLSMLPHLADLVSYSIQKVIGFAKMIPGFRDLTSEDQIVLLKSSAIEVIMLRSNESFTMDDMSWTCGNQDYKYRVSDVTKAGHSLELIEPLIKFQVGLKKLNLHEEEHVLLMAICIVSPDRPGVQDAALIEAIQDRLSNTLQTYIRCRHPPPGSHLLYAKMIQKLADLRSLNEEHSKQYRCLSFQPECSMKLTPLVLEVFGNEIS
Outline: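 VDR-bla cells were seeded, left 4 h, treated with compounds in DMSO for 16 h, incubated 2 h at RT with B/G FRET substrate, and read for fluorescence.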

[16] = qHTS assay for small molecule activators of the heat shock response signaling pathway (AID 743210; active = well fitted activation curve with a large enough effect in the signal ratio in the repeat runs, with a control signal flat, not every such curve was filed as active; the % refers to the signal ratio;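 also: HeLa cells with beta-lactamase reporter driven by heat shock elements; series mostly up to about 63 µM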)
Outline: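 HeLa HSE-bla cells, overnight plating; cpd in DMSO 5 h, 37 C; LiveBLAzer B/G FRET substrate 2.5 h RT; fluorescence intensity read.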

[17] = target: Bile acid receptor (Homo sapiens) (UniProt Q96RI1); experiment: qHTS assay to identify small molecule agonists of the farnesoid-X-receptor (FXR) signaling pathway (AID 743220; active = well fitted activation curve with a large enough effect in the signal ratio in the repeat runs, not every such curve was filed as active; the % refers to the signal ratio)
Chain of Bile acid receptor (Homo sapiens) (Q96RI1 whole entry, looked up): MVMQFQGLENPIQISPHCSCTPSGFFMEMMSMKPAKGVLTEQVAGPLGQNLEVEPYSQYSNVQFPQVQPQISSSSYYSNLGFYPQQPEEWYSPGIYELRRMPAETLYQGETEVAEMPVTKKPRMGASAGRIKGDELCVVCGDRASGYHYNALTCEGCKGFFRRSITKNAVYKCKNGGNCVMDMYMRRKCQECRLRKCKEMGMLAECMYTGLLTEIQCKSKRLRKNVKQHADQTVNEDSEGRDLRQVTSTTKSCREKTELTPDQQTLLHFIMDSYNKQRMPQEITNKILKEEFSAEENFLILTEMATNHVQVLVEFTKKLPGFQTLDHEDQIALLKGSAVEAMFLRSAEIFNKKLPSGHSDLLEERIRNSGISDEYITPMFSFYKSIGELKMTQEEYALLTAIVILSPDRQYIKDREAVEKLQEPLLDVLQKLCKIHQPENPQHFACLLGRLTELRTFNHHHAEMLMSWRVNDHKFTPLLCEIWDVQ
Outline: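 Beta-lactamase reporter under UAS control in GeneBLAzer FXR HEK 293T cells (5000/well) measured with LiveBLAzer FRET substrate after 2 h at room temperature. Compound exposure lasted 16 h at 37C.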

[18] = target: Vitamin D3 receptor (Homo sapiens) (UniProt P11473); experiment: qHTS assay to identify small molecule antagonists of the vitamin D receptor (VDR) signaling pathway (AID 743223; active = well fitted inhibition curve with a large enough effect in the signal ratio in the repeat runs, not every such curve was filed as active; the % refers to the signal ratio)
Outline: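 VDR-bla cells were treated with compound plus 3 nM final 1alpha,25-dihydroxyvitamin D3 for 16 h at 37C. Beta-lactamase reporter read by B/G FRET substrate fluorescence after 2 h at room temperature. qHTS format.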

[19] = target: Peroxisome proliferator-activated receptor gamma (Homo sapiens) (UniProt P37231); experiment: qHTS assay to identify small molecule agonists of the peroxisome proliferator-activated receptor gamma (PPARg) signaling pathway (AID 743094; active = well fitted activation curve with a large enough effect in the signal ratio in the repeat runs, not every such curve was filed as active; the % refers to the signal ratio)
Outline: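 Following 5 h plating at 37C, PPARg-bla HEK293H cells receive compound or DMSO for 17 h; fluorescence intensity is recorded after LiveBLAzer B/G loading for 1 h at room temperature.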

[20] = target: Bile acid receptor (Homo sapiens) (UniProt Q96RI1); experiment: qHTS assay to identify small molecule antagonists of the farnesoid-X-receptor (FXR) signaling pathway (AID 743217; active = well fitted inhibition curve with a large enough effect in the signal ratio in the repeat runs, not every such curve was filed as active; the % refers to the signal ratio)
Outline: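 In this cell-based antagonist screen, inhibition of CDCA-driven (50 uM final) UAS-beta-lactamase expression in HEK 293T cells was measured by FRET fluorescence following 16 h compound exposure at 37 °C.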

Measured: Potency

CCCCCCCCOC(C)=O
not listed: [16] | [17] | [18] | [19] | [20]
inactive: all other assays above

CCOc1ccc(NC(=O)OC(C)C)cc1OCC
not listed: [10] | [19] | [20]
inactive: all other assays above

Cc1cc(C)cc([N+](=O)[O-])c1
not listed: [4] | [7] | [11] | [12] | [20]
inactive: all other assays above

FC(F)(F)c1ccc(Cl)cc1Cl
not listed: [4] | [10] | [12] | [16] | [17] | [20]
inactive: all other assays above

C1CCN2C[C@@H]3C[C@@H](CN4CCCC[C@@H]34)[C@H]2C1
not listed: [4] | [17] | [19] | [20]
inactive: all other assays above

CCCCOC(=O)C(C)OC(=O)CCC (stereo unspecified)
not listed: [4] | [11] | [16] | [17] | [18] | [20]
inactive: all other assays above

O=C(O)c1ccccc1C(=O)OCc1ccccc1
not listed: [7] | [14] | [15] | [18] | [19]
inactive: all other assays above

O=C(Oc1ccccc1C(=O)O)c1ccccc1O
not listed: [19]
inactive: all other assays above

OCCCCCCCl
not listed: [4] | [9] | [10] | [12] | [16] | [17] | [20]
inactive: all other assays above

SCCSCCS
not listed: [4] | [7] | [11] | [12] | [18] | [20]
inactive: all other assays above

C=C[Si](C)(C)O[Si](C)(C)C=C
not listed: [9] | [10] | [12] | [17] | [19] | [20]
inactive: all other assays above

CC(=O)Nc1ccc(C)cc1
not listed: [11] | [17] | [19] | [20]
inactive: all other assays above

O=C1OC(=O)c2cc(Oc3ccc4c(c3)C(=O)OC4=O)ccc21
not listed: [4] | [10] | [11] | [12] | [13] | [18]
inactive: all other assays above
